From ChEMBL document CHEMBL3988442, “University of Dundee, Small-Polar-MMV Screening Library” (2021) come the findings set out here.

The whole screen tested about 66,000 compounds, of which about 960 (1.5%) showed an effect of 50% or more. This excerpt belongs to a sample that is enriched for strong results.

This assay has as its system Trypanosoma brucei. Briefly: Trypanosoma brucei 72 hour study. Format: functional, organism-based. Also noted: scale not given: in the data most compounds retested in dose-response had high values.

Take `O=C(c1cccc(Cn2ccnc2)c1)N1CCCC(n2cccn2)C1` (stereo not given): the “Percent Effect” value (30.3 µM, […]) came to 2.699%.

Take `Cc1nc(CNCC2CN(C)CCO2)cs1` (stereo not given): under “30.3 µM, […]”, the “Percent Effect” value is 3.844%.

On to `Cc1ccc(OCc2nc(CNCC3CN(C)CCO3)cs2)cc1` (stereo not given), for which the “Percent Effect” value (10 µM) turned out to be 77.03%.

With `Cc1nc(COc2ccc(CNCC3CN(C)CCO3)cc2)cs1` (stereo not given), the “Percent Effect” value (30.3 µM, […]) was -2.349%.

Regarding `CN1CCOC(CNCc2cccc(OCc3ccccn3)c2)C1` (stereo not given), under “30 µM, 30.03 µM”, the “Percent Effect” value is on record as -14.98%.

Take `CN1CCOC(CNCc2ccc(OCc3ccccn3)cc2)C1` (stereo not given): the “Percent Effect” value reads like this: (30.3 µM, […]) 56.06%; (10 mM, 10 mM as filed; unlikely as a test dose) -23.3%.

As for `CCN1CCOC(CNCc2ccc(OCc3ccccn3)cc2)C1` (stereo not given), under “10 µM”, the “Percent Effect” value is given as -32.81%.

Turning to `Cc1ccc(S(=O)(=O)NCC(C)(C)N)c(F)c1.Cl`, the “Percent Effect” value (30 µM, 30.03 µM) is on record as -16.31%.

Turning to `Cc1cc(Oc2ccccc2F)nc(C2CCCCN2)n1.Cl.Cl` (stereo not given), the “Percent Effect” value (30.3 µM, […]) is -25.86%.

Regarding `Cc1nn(C)c(N(C)C)c1CNC1CCc2c(Cl)cccc21.Cl` (stereo not given), the “Percent Effect” value (30.3 µM, […]) is 17.67%.

As to `CN(Cc1cn2c(n1)CN(C(=O)CC1CC1)CC2)Cc1ccco1.O=C(O)C(F)(F)F`, for the setting “30 µM, 30.03 µM”, the “Percent Effect” value is on record as 13.03%.

Turning to `CC(C)CN1CCCC1c1ccc(C(=O)Nc2cccnc2)s1` (stereo not given), the “Percent Effect” value (30.3 µM, […]) stood at 100.5%.

As to `CC(C)CN1CCCC1c1ccc(C(=O)Nc2cc[nH]n2)s1` (stereo not given), the “Percent Effect” value (30.3 µM, […]) turned out to be 23.5%.

Regarding `CC(C)CN1CCCC1c1ccc(C(=O)Nc2ccc3[nH]nnc3c2)s1` (stereo not given), the “Percent Effect” value (30.3 µM, […]) is recorded as 85.03%.

As to `CCc1nnc(NC(=O)c2ccc(C3CCCN3CC(C)C)s2)s1` (stereo not given), the “Percent Effect” value (30.3 µM, […]) is given as -0.9926%.

Consider `CC(C)CN1CCCC1c1ccc(C(=O)Nc2cn(C)nn2)s1` (stereo not given), for which the “Percent Effect” value (30.3 µM, […]) is 0.1891%.

On to `Cc1cnc(NC(=O)c2ccc(C3CCCN3CC(C)C)s2)s1` (stereo not given), for which the “Percent Effect” value (30.3 µM, […]) is 0.4974%.

Turning to `COCCN(C)C[C@@H]1CN(C(=O)c2ccc3c(c2)OCO3)C[C@@H]1CO`, the “Percent Effect” value (30 µM, 30.03 µM) is given as -13.62%.

Turning to `CC(C)Cc1nc(OCC(N)=O)c(C#N)c2c1CCCC2`, where the note is “30 µM, 30.03 µM”, the “Percent Effect” value is listed as -29.84%.

Take `CCS(=O)(=O)N1CCN(Cc2ccncc2)c2nc(C)ccc2C1.O=C(O)C(F)(F)F.O=C(O)C(F)(F)F`: the “Percent Effect” value (30 µM, 30.03 µM) is 13.64%.

Regarding `COc1cccc2c1OCC(C(=O)NCc1nc3c(s1)CCCC3)C2` (stereo not given), the “Percent Effect” value (30 µM, 30.03 µM) turned out to be 60.51%.

`COc1cccc2c1OCC(C(=O)NCCc1nc3c(s1)CCC3)C2` (stereo not given): the “Percent Effect” value (30 µM, 30.03 µM) was -23.46%.

With `COc1ccc2c(c1)OCC(C(=O)NCc1nc3c(s1)CCCC3)C2` (stereo not given), the “Percent Effect” value (30 µM, 30.03 µM) is on record as -46.37%.

With `Cc1ccc2c(c1)C(NC(=O)N(C)C)CC21CCN(C(C)C)CC1.O=C(O)C(F)(F)F` (stereo not given), where the note is “30.3 µM, […]”, the “Percent Effect” value was -8.347%.

As to `COCCN1CCC2(CC1)CC(NC(=O)C(C)C)c1ccccc1O2.O=C(O)C(F)(F)F` (stereo not given), where the note is “30.3 µM, […]”, the “Percent Effect” value stood at 3.771%.

For `CC(NCc1ccc(OCC(N)=O)cc1)c1ccc(Cl)cc1.Cl` (stereo not given), the “Percent Effect” value (30.3 µM, […]) is reported as -11.6%.

Regarding `CC(NCc1ccc(OCC(N)=O)cc1)c1ccc(Cl)c(Cl)c1.Cl` (stereo not given), the “Percent Effect” value (30.3 µM, […]) was found to be 16.7%.

For the compound `CC(NCc1ccc(OCC(N)=O)cc1)c1ccc2c(c1)CCCC2` (stereo not given), the “Percent Effect” value (30.3 µM, […]) is recorded as 58.39%.

With `O=C(O)C(F)(F)F.O=C(O)C(F)(F)F.O=C(O)C(F)(F)F.c1ccc(CN2CCc3nnc(COc4ccccn4)n3CC2)nc1`, the “Percent Effect” value (30 µM, 30.03 µM) came to 1.272%.

As to `Cc1ccc(CN2CCn3c(C(=O)N(C)C)cnc3C2)s1.O=C(O)C(F)(F)F`, the “Percent Effect” value (30 µM, 30.03 µM) is on record as -2.366%.

`CCCn1c(C)c(CC(=O)N[C@H](C)C(=O)OC)c2c1CC(C)(C)CC2=O`: the “Percent Effect” value (30 µM, 30.03 µM) came out at 85.29%.

As for `CCCn1c(C)c(CC(=O)NC)c2c1CC(C)(C)CC2=O`, the “Percent Effect” value (30 µM, 30.03 µM) came out at 24.04%.

On to `CCCn1c(C)c(CC(=O)NC(C)CO)c2c1CC(C)(C)CC2=O` (stereo not given), for which, for the setting “30 µM, 30.03 µM”, the “Percent Effect” value is listed as -12.97%.

`Cc1cc(N2CCOCC(Cc3ccc4[nH]ccc4c3)C2)ncn1` (stereo not given): the “Percent Effect” value (30.3 µM, […]) worked out at 12.74%.

On to `c1cc(N2CCOCC(Cc3ccc4[nH]ccc4c3)C2)ncn1` (stereo not given), for which the “Percent Effect” value (30.3 µM, […]) is on record as -4.218%.

On to `Nc1cc(N2CCOCC(Cc3ccc4[nH]ccc4c3)C2)ncn1` (stereo not given), for which the “Percent Effect” value (30.3 µM, […]) came to 67.68%.

`O=C(CC1CC2(CCN(CC3CC3)CC2)Oc2ccccc21)NC1CC1.O=C(O)C(F)(F)F` (stereo not given): the “Percent Effect” value (30.3 µM, […]) is 11.6%.

For the compound `CCC[C@H]1CN(S(=O)(=O)N(C)Cc2ccccc2)C[C@@H]1N`, the “Percent Effect” value (30 µM, 30.03 µM) worked out at 8.364%.

`CCOCc1ccccc1NC(=O)NC1CCN(c2ccccc2)C1` (stereo not given): for the setting “30.3 µM, […]”, the “Percent Effect” value is 12.17%.

As to `CCOCc1ccccc1NC(=O)NC1CCN(CC(F)(F)F)C1` (stereo not given), the “Percent Effect” value (30.3 µM, […]) came to 8.993%.

On to `CCOCc1ccccc1NC(=O)NC1CCN(C2CCCC2)C1` (stereo not given), for which the “Percent Effect” value (30.3 µM, […]) stood at 99.06%.

On to `CN1CCCC(c2ccnc(C(=O)NCC3CC3)c2)C1` (stereo not given), for which, under “30.3 µM, […]”, the “Percent Effect” value is reported as -15.86%.

For the compound `Cn1cc(CN2CCCC3(CCCCN3S(C)(=O)=O)C2)cn1.O=C(O)C(F)(F)F` (stereo not given), the “Percent Effect” value (30 µM, 30.03 µM) is given as -25.71%.

`Cc1cccc(-c2nc(N)nc3c2CN(C(=O)c2ccncn2)C3C)c1` (stereo not given): for the setting “30.3 µM, […]”, the “Percent Effect” value is -0.8654%.

Regarding `Cc1cccc(-c2nc(N)nc3c2CN(C(=O)c2cc(C)n[nH]2)C3C)c1` (stereo not given), the “Percent Effect” value (30.3 µM, […]) is recorded as 90.24%.

With `COCC(=O)N1Cc2c(-c3cccc(C)c3)nc(N)nc2C1C` (stereo not given), the “Percent Effect” value (30.3 µM, […]) is on record as -11.02%.

Take `c1csc(CCNc2nc(-c3ccncc3)nc3c2CCNCC3)c1`: for the setting “30.3 µM, […]”, the “Percent Effect” value was 104%.

For the compound `COCCNc1nc2c(c(NCCc3cccs3)n1)CCNCC2`, the “Percent Effect” value (30 µM, 30.03 µM) is reported as -24.48%.

Turning to `Cc1ccc(CCNc2nc(-c3ccncc3)nc3c2CCNCC3)o1`, the “Percent Effect” value (30.3 µM, […]) is recorded as -212%.
